Test results as given in PubChem BioAssay.

Experiment: binders of probe aFSTL3 on microarray, primary screen, stem cell growth factor project, biochemical, small-molecule microarray, fluorescence 635/667 (AID 1064);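 also: measures binding of the biotinylated anti-FSTL3 antibody to printed compounds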
Conditions: higher = more signal

| SMILES | composite z-score |
| --- | --- |
| CCOC(=O)C[C@H]1[C@H](OC(=O)Cc2ccc3c(c2)OCO3)[C@@H](NC(=O)c2ccc3ccccc3c2)c2cc(OCCCO)ccc2N1C(=O)Cc1ccc(OC)cc1 | -0.0089 |
| O=C(NCc1ccccc1)c1ccc(Br)cc1[N+](=O)[O-] | -0.375 |
| CC(C)(C)OC(=O)CC[C@]1(C(=O)N2CCCCC2)N=C(c2ccc(OCCCO)cc2)O[C@H]1c1ccccc1 | -0.187 |
| C=CCNC(=O)[C@@H]1[C@H]2C(=O)O[C@H](c3ccccc3)[C@H](c3ccccc3)N2[C@H](c2ccc(OCCO)cc2)[C@@]12C(=O)N(C(=O)OCCOC)c1ccc(C#CC3(O)CCCCCC3)cc12 | 1.33 |
| CCCC=C(CCC)[C@@H](NS(=O)(=O)c1ccc(C(F)(F)F)cc1)c1ccc(-c2ccccc2)cc1 | 0.357 |
| NC(=O)NCC#Cc1ccc2c(c1)[C@]1(C(=O)N2)[C@H](C(=O)N2CCCCCCC2)[C@H]2C(=O)O[C@H](c3ccccc3)[C@H](c3ccccc3)N2[C@@H]1c1ccccc1OCCO | 3.86 |
| C=C[C@H](OC)[C@@H](OC(=O)Nc1ccc(SC)cc1)c1ccc(O)c(F)c1 | -0.0125 |
| CO[C@H]1COC(=O)CC=C[C@H](C)COC(=O)[C@@H](OCc2ccccc2)C=C[C@@H]1C | -0.938 |
| CC(C)C[C@@H]1NC(=O)[C@H]2C[C@@H](C(=O)NCCCCCC[N+](C)(C)C)[C@@H](c3ccc(O)cc3)N2C1=O | -0.332 |
| CO[C@H]1COC(=O)[C@@H](C)NC(=O)CC=C[C@@H](C)[C@H](OC)COC(=O)CC=C[C@@H]1C | -0.691 |
| C=CC[C@@]12N=C(c3ccc(OCCCO)cc3)O[C@@H]1c1ccccc1CN(Cc1ccccc1)C2=O | 1.36 |
| COc1ccc([Si](C)(C)[C@@H]2[C@@H](CC(=O)N(CCO)Cc3ccccc3)O[C@]3(C(=O)N(Cc4cccc(N5CCC5=O)c4)c4ccccc43)[C@H]2C)cc1 | -0.113 |
| CN(C)CCCC[C@@H]1NC(=O)[C@@H]2C[C@H](C(=O)O)[C@H](c3ccc(O)cc3)N2C1=O | 0.491 |
| CCOC(=O)C1=CCC(c2cccc3ccccc23)N(S(=O)(=O)c2ccc(C)cc2)C1 (stereo unspecified) | 0.609 |
| CO[C@@H]1COC(=O)CC=C[C@@H](C)[C@H](OC)COC(=O)CC=C[C@H]1C | -0.762 |
| C=C(COC)/C(=C/C[C@H](OC(C)=O)c1ccc(OCCO)cc1)c1cnc2ccccc2c1 | 0.0732 |
| CO[C@H]1O[C@H](CO)[C@@H](OC(=O)Nc2ccc(Oc3ccccc3)cc2)[C@H](OC(=O)Nc2ccccc2-c2ccccc2)[C@H]1OC(=O)Nc1ccccc1-c1ccccc1 | -0.448 |
| CCC1=C2CN(Cc3ccccc3Br)[C@@H]([C@@H](O)Cc3ccccc3)C2C=CCC1 (stereo partly specified) | -0.525 |

| SMILES | composite z-score |
| --- | --- |
| [N-]=[N+]=NCc1ccccc1C[C@@]1(C(=O)N2CCOCC2)N=C(c2ccc(OCCCO)cc2)O[C@@H]1c1ccccc1N=[N+]=[N-] | 0.308 |
| C=CC(=O)O[C@@H](Cc1ccccc1)[C@H]1C2C=CCCC=C2CN1Cc1cccc(Cl)c1 (stereo partly specified) | 0.32 |
| NC(=O)[C@H]1[C@@H]2C(=O)O[C@@H](c3ccccc3)[C@@H](c3ccccc3)N2[C@@H](c2ccc(O)cc2)[C@]12C(=O)Nc1ccc(C#CCCO)cc12 | 0.545 |
| NC(=O)NCC#Cc1ccc2c(c1)[C@]1(C(=O)N2)[C@H](C(N)=O)[C@H]2C(=O)O[C@H](c3ccccc3)[C@H](c3ccccc3)N2[C@@H]1c1ccccc1OCCO | 0.163 |
| C=CC[C@]1(C(N)=O)N=C(c2ccc(OCCCO)cc2)O[C@H]1c1ccccc1CN=[N+]=[N-] | 1.12 |
| C[N+](C)(C)CCCCNC(=O)[C@@H]1C[C@@H]2C(=O)N3CCC[C@H]3C(=O)N2[C@@H]1c1cccc(OCCO)c1 | -0.215 |
| O=C1O[C@H](c2ccccc2)[C@H](c2ccccc2)N2[C@H]1[C@@H](C(=O)Nc1nc3ccccc3s1)[C@]1(C(=O)Nc3ccc(C#CC4(O)CCCCCC4)cc31)[C@H]2c1ccc(O)cc1 | -0.299 |
| COc1ccc(C(O)C2C=CC3C(=O)N(C)C(=O)C3N2N2CCCCC2)cc1OCc1ccccc1 (stereo unspecified) | 0.556 |
| CC1=C([C@H](O)CCc2ccccc2)[C@H](CO)[C@@H]2C(=O)N(Cc3ccccc3)C(=O)[C@@H]2C1 | -0.183 |
| C=C[C@H](OC)[C@@H](OC(=O)Nc1ccc(SC)cc1)c1ccc(OC)c(O)c1 | 0.687 |
| CC(C)(C)OC(=O)CC[C@@]1(C(=O)NCc2ccccc2)N=C(c2ccc(OCCCO)cc2)O[C@@H]1c1ccccc1 | 0.844 |
| O=C1c2ccccc2[C@](Cc2ccccc2I)(C(=O)NCC(F)(F)F)[C@H](c2ccc(CO)cc2)N1Cc1ccccc1C(F)(F)F | -0.379 |
| C=CCC(OC(C)=O)[C@@H]1[C@@H](N(Cc2cccc3ccccc23)C(=O)Cc2ccc(F)cc2)c2cc(OCCCO)ccc2N1C(=O)Cc1ccc2ccccc2c1 (stereo partly specified) | -0.154 |
| C=CCN1C(=O)[C@@]2(Cc3ccccc3)N=C(c3ccc(OCCCO)cc3)O[C@H]2c2ccccc21 | 1.02 |
| Cc1ccc(N2C(=O)c3ccccc3[C@@H](C(=O)NCc3ccccc3)[C@@H]2c2ccc(CO)cc2)nc1 | 0.462 |
| CO[C@H]1COC(=O)[C@H](C)COC(=O)[C@H](Cc2ccccc2)NC(=O)CC=C[C@H]1C | 0.34 |
| CN(C)CCCC[C@@H]1NC(=O)[C@@H]2C[C@H](C(=O)NCCCCCNC(=O)CS)[C@H](c3ccc(O)cc3)N2C1=O | 0.174 |
| O=C1O[C@H](c2ccccc2)[C@H](c2ccccc2)N2[C@H]1[C@@H](C(=O)NC[C@H](O)c1ccccc1)[C@]1(C(=O)Nc3ccc(C#CC4=CCCCC4)cc31)[C@H]2c1ccc(OCCO)cc1 | 0.0854 |
